In paper PMC5540273 (PLoS ONE, 2017):

Key:
Details in all cases: concentration: 1 μM, replicates: in singlicate; n = 1
MTOR = tested on: MTOR
MUSK = tested on: MUSK
MYLK2 = tested on: MYLK2
MYLK4 = tested on: MYLK4
MYLK = tested on: MYLK
MYO3A = tested on: MYO3A
MYO3B = tested on: MYO3B
NDR1 = tested on: T1, NDR1
T1 construct: gene STK38

NDR2 = tested on: NDR2
NEK10 = tested on: NEK10
NEK11 = tested on: NEK11
NEK1 = tested on: NEK1
NEK2 = tested on: NEK2
NEK3 = tested on: NEK3
NEK4 = tested on: NEK4
NEK5 = tested on: NEK5
NEK6 = tested on: NEK6
NEK7 = tested on: NEK7
NEK9 = tested on: NEK9
NIK = tested on: T2, NIK
T2 construct: gene MAP3K14
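Note: KINOMEscan kinase panel screen.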

SMILES	%Inh (MTOR) [%]	%Inh (MUSK) [%]	%Inh (MYLK2) [%]	%Inh (MYLK4) [%]	%Inh (MYLK) [%]	%Inh (MYO3A) [%]	%Inh (MYO3B) [%]	%Inh (NDR1) [%]	%Inh (NDR2) [%]	%Inh (NEK10) [%]	%Inh (NEK11) [%]	%Inh (NEK1) [%]	%Inh (NEK2) [%]	%Inh (NEK3) [%]	%Inh (NEK4) [%]	%Inh (NEK5) [%]	%Inh (NEK6) [%]	%Inh (NEK7) [%]	%Inh (NEK9) [%]	%Inh (NIK) [%]
Nc1ncc(-c2ccc3nccc(-c4ccncc4)c3c2)cc1S(=O)(=O)N1CCOCC1 [GSK1627798]	99.3	0	0	0	20	0	0	6	0	16	0	0	12	0	5	0	0	0	2	0
Cl.c1ccc(-c2ccc3c(Nc4ccc5[nH]ccc5c4)ccnc3c2)nc1 [GW440138]	4	0	0	0	13	23	0	0	27	1	0	0	0	9	0	0	0	0	0	24
c1ccc(-c2cnc3nccnn23)cc1 [AH20685]	2	2	0	0	0	0	0	0	0	0	0	0	0	0	16	0	0	0	0	0
COc1cccc(C2=C(Nc3ccc(Cl)c(C(=O)O)c3)C(=O)NC2=O)c1 [SB-390769]	18	17	21	60	100	20	0	100	0	73	27	0	0	7	38	3	0	0	0	21
Cl.Cl.NCC(NC(=O)c1cc(-c2ccccc2)c(-c2ccnc3[nH]ccc23)s1)c1ccccc1 (stereo not shown) [GSK1321561]	0	13	17	94.9	26	14	0	24	16	25	6	0	8	0	0	6	0	0	13	17
COc1ccc(-c2coc3ccc(-c4nnc(SCc5ccc(OC)c(C(F)(F)F)c5)o4)cc23)cc1	0	1	0	0	15	8	36	20	0	0	0	0	8	0	2	0	13	0	0	1
O=C(NC1CCN(c2ccnc(Nc3ccc(F)cc3)n2)C1)c1cc2ccccc2s1 (stereo not shown) [GSK1379716]	25	21	4	5	36	36	0	8	0	19	20	0	8	9	0	13	3	0	17	42
O=C(Nc1cccc(-c2nn3ncccc3c2-c2ccnc(Nc3ccccc3)n2)c1)c1c(F)cccc1F [GSK198271]	10	4	0	0	7	6	30	11	0	0	0	3	21	11	4	0	0	0	8	0
CCn1c(-c2nonc2N)nc2c(C#CC(C)(C)O)ncc(OCCCCN)c21.O=C(O)C(F)(F)F.O=C(O)C(F)(F)F [GSK507274]	19	15	48	0	0	12	5	7	0	15	50	0	34	5	34	11	1	0	0	68
CN1CCN(Cc2cccc(-c3ccc4c(Nc5ccc(Oc6ccccc6)cc5)ccnc4c3)c2)CC1 [GW578342]	15	17	0	0	13	28	0	14	25	0	28	0	0	3	0	0	0	0	16	24
c1ccc(Oc2ccc(Nc3ccnc4cc(-c5ccc(CNCCN6CCOCC6)o5)ccc34)cc2)nc1 [GW567145]	23	1	0	0	0	24	0	16	40	0	45	0	0	0	0	0	0	0	13	28
COc1cc(Nc2nccc(N3CCC(NC(=O)Nc4cccc(C(C)=O)c4)C3)n2)cc(OC)c1OC (stereo not shown) [GSK1379753]	0	18	7	1	17	6	0	8	0	20	0	58	43	41	30	100	1	45	27	5
Nc1n[nH]c2cnc(-c3ccccc3)cc12 [SB-642124]	14	99.9	6	69	3	8	0	20	0	47	3	0	0	79	12	96.5	0	0	0	10
CN1CCN(CCCNc2nccc(-c3c(-c4ccc(F)cc4)nn4cc(C(F)(F)F)ccc34)n2)CC1 [GW621581]	0	0	8	0	0	0	0	10	0	10	14	0	14	0	0	0	0	11	0	18
COc1cc(Nc2nccc(N3CCC(NC(=O)c4cc5ccccc5s4)C3)n2)cc(OC)c1OC (stereo not shown) [GSK1379760]	34	1	13	3	0	17	0	12	0	18	0	35	26	11	13	99.5	27	37	31	4
c1ccc(-c2n[nH]cc2Nc2ccnc3ccccc23)nc1 [GW694077]	11	7	0	99.9	22	25	0	0	4	95.7	0	7	99.1	3	0	6	0	0	41	19
COc1cccc(NC(=O)NC2CCN(c3ccnc(Nc4cc(OC)c(OC)c(OC)c4)n3)C2)c1 (stereo not shown) [GSK1379763]	7	5	0	0	17	12	0	0	0	15	0	65	21	33	5	100	16	52	40	6
COc1ccc(Nc2nccc(N3CCC(NC(=O)Nc4cccc(OC)c4)C3)n2)cc1 (stereo not shown) [GSK1379742]	10	8	14	0	2	0	0	0	0	0	0	0	17	0	0	3	0	0	2	7
CC(=O)N1CCN(c2ccc(Nc3nccc(-c4sc(C(C)C)nc4-c4cccc(NS(=O)(=O)c5cccc(Cl)c5)c4)n3)cn2)CC1 [GSK1660437]	3	14	0	0	7	12	49	14	0	0	90	0	42	0	6	2	32	73	85	17
Cn1cc(-c2ccc3c(c2)CCN3C(=O)Cc2cccc(Cl)c2)c2c(N)ncnc21 [GSK2606590]	0	29	71	0	8	43	21	0	0	18	0	26	66	1	22	32	11	0	18	23
